Reference: PubChem BioAssay AID1159580 (chemical genetic matrix, 2015)
Values joined by “and” are separate entries in the source; they are usually repeats but may differ in a detail not shown here. Equal entries are not always repeated. Screen size: about 5,500 compounds; about 2,000 (36%) were called active. Another 18% or so got no clear call; they are omitted. Rule as the data show it: active = normalized growth mostly below about 0.91 (no sharp cut-off); inconclusive = no clear call, values can overlap the other calls; inactive = mostly above about 0.92. The list shows a part of the results.

Test: chemical genetic growth profiling, strain panel (AID 1159580);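 also: tested at 20 µM; growth read once vehicle control cultures reached saturation at 30 °C; 1 = growth at the plate median or of vehicle wells; lower values mean less growth of the strain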
Conditions: S. cerevisiae deletion strains, growth OD

Which normalized growth (locus YAL021C, strain ccr4, stronger effect = lower value) does the source give for `CN(Cc1cnc2nc(N)nc(N)c2n1)c1ccc(C(=O)NC(CCC(=O)O)C(=O)O)cc1` (stereo unspecified) here?
Its normalized growth is 0.958 (inactive).

And the normalized growth (locus YAL026C, strain drs2, stronger effect = lower value)?
Its normalized growth is 0.911 (inactive).

And the normalized growth (locus YAL030W, strain snc1, stronger effect = lower value)?
The normalized growth was 0.945 (inactive).

What about the normalized growth (locus YAL040C, strain CLN3, stronger effect = lower value) of the same compound?
Its normalized growth is 1.09 (inactive).

And the normalized growth (locus YBL061C, strain skt5, stronger effect = lower value)?
Its normalized growth is 0.927 (inactive).

And the normalized growth (locus YBR009C, strain hhf1, stronger effect = lower value)?
The normalized growth was 0.888 (active).

What about the normalized growth (locus YBR021W, strain FUR4, stronger effect = lower value) of the same compound?
Its normalized growth is 0.958 (inactive).

What about the normalized growth (locus YBR023C, strain chs3, stronger effect = lower value) of the same compound?
Its normalized growth is 0.911 (active).

What about the normalized growth (locus YBR171W, strain sec66, stronger effect = lower value) of the same compound?
Its normalized growth is 0.94 (inactive).

What about the normalized growth (locus YBR229C, strain ROT2, stronger effect = lower value) of the same compound?
The normalized growth was 0.987 (inactive).

What about the normalized growth (locus YBR231C, strain swc5, stronger effect = lower value) of the same compound?
The normalized growth was 0.931 (inactive).

And the normalized growth (locus YBR279W, strain paf1, stronger effect = lower value)?
Its normalized growth is 0.962 (inactive).

And the normalized growth (locus YCL011C, strain gbp2, stronger effect = lower value)?
Its normalized growth is 0.857 (active).

And the normalized growth (locus YCL016C, strain dcc1, stronger effect = lower value)?
The normalized growth was 0.867 (active).

What about the normalized growth (locus YCL029C, strain bik1, stronger effect = lower value) of the same compound?
The normalized growth was 0.988 (inactive).

And the normalized growth (locus YCL061C, strain MRC1 (second series), stronger effect = lower value)?
The normalized growth was 1.01 (inactive).

What about the normalized growth (locus YCL061C, strain MRC1, stronger effect = lower value) of the same compound?
Its normalized growth is 0.891 (active).

What about the normalized growth (locus YCL069W, strain vba3, stronger effect = lower value) of the same compound?
The normalized growth was 0.948 (inactive).

And the normalized growth (locus YCR088W, strain abp1, stronger effect = lower value)?
Its normalized growth is 0.954 (inactive).

And the normalized growth (locus YDL005C, strain med2, stronger effect = lower value)?
The normalized growth was 0.997 (inactive).

And the normalized growth (locus YDL035C, strain GPR1, stronger effect = lower value)?
The normalized growth was 0.975 (inactive).

And the normalized growth (locus YDL040C, strain nat1, stronger effect = lower value)?
Its normalized growth is 0.959 (inactive).

What about the normalized growth (locus YDL074C, strain BRE1, stronger effect = lower value) of the same compound?
Its normalized growth is 0.963 (inactive).

And the normalized growth (locus YDL101C, strain DUN1, stronger effect = lower value)?
Its normalized growth is 0.997 (inactive).

What about the normalized growth (locus YDL134C, strain PPH21, stronger effect = lower value) of the same compound?
Its normalized growth is 1 (inactive).

And the normalized growth (locus YDL185W, strain tfp1, stronger effect = lower value)?
Its normalized growth is 0.141 (active).

What about the normalized growth (locus YDL192W, strain arf1, stronger effect = lower value) of the same compound?
The normalized growth was 0.95 (inactive).

What about the normalized growth (locus YDR001C, strain nth1, stronger effect = lower value) of the same compound?
The normalized growth was 0.933 (inactive).

And the normalized growth (locus YDR069C, strain doa4, stronger effect = lower value)?
Its normalized growth is 0.955 (inactive).

What about the normalized growth (locus YDR101C, strain arx1, stronger effect = lower value) of the same compound?
Its normalized growth is 0.994 (inactive).

What about the normalized growth (locus YDR137W, strain rgp1, stronger effect = lower value) of the same compound?
The normalized growth was 0.907 (inactive).

What about the normalized growth (locus YDR150W, strain NUM1, stronger effect = lower value) of the same compound?
The normalized growth was 0.974 (inactive) and 0.986 (inactive).

What about the normalized growth (locus YDR159W, strain sac3, stronger effect = lower value) of the same compound?
Its normalized growth is 0.978 (inactive).

And the normalized growth (locus YDR162C, strain NBP2, stronger effect = lower value)?
Its normalized growth is 0.982 (inactive).

What about the normalized growth (locus YDR195W, strain ref2) of the same compound?
Its normalized growth is 1.01 (inactive).

And the normalized growth (locus YDR297W, strain sur2, stronger effect = lower value)?
The normalized growth was 0.955 (inactive).

And the normalized growth (locus YDR318W, strain mcm21, stronger effect = lower value)?
The normalized growth was 0.994 (inactive).

What about the normalized growth (locus YDR334W, strain swr1, stronger effect = lower value) of the same compound?
The normalized growth was 0.881 (active).

And the normalized growth (locus YDR335W, strain msn5, stronger effect = lower value)?
The normalized growth was 0.97 (inactive).

What about the normalized growth (locus YDR388W, stronger effect = lower value) of the same compound?
The normalized growth was 1 (inactive).

What about the normalized growth (locus YDR392W, strain spt3, stronger effect = lower value) of the same compound?
Its normalized growth is 0.951 (inactive).

And the normalized growth (locus YDR502C, strain sam2, stronger effect = lower value)?
The normalized growth was 0.967 (inactive).

What about the normalized growth (locus YEL003W, strain gim4, stronger effect = lower value) of the same compound?
Its normalized growth is 0.967 (inactive).

What about the normalized growth (locus YEL037C, strain rad23, stronger effect = lower value) of the same compound?
Its normalized growth is 0.902 (active).

What about the normalized growth (locus YEL061C, strain CIN8 (second series), stronger effect = lower value) of the same compound?
The normalized growth was 0.944 (inactive).

And the normalized growth (locus YEL061C, strain CIN8, stronger effect = lower value)?
Its normalized growth is 0.962 (inactive).

What about the normalized growth (locus YER002W, strain NOP16, stronger effect = lower value) of the same compound?
Its normalized growth is 0.971 (inactive).

And the normalized growth (locus YER015W, strain faa2, stronger effect = lower value)?
Its normalized growth is 0.958 (inactive).

And the normalized growth (locus YER016W, strain bim1, stronger effect = lower value)?
The normalized growth was 0.965 (inactive).

What about the normalized growth (locus YER110C, stronger effect = lower value) of the same compound?
Its normalized growth is 0.985 (inactive).

What about the normalized growth (locus YER111C, strain swi4, stronger effect = lower value) of the same compound?
Its normalized growth is 0.962 (inactive).

And the normalized growth (locus YER155C, strain BEM2 (second series), stronger effect = lower value)?
Its normalized growth is 0.892 (inactive).

And the normalized growth (locus YER155C, strain BEM2, stronger effect = lower value)?
The normalized growth was 0.976 (inactive).

And the normalized growth (locus YER167W, strain BCK2, stronger effect = lower value)?
Its normalized growth is 0.958 (inactive).

And the normalized growth (locus YFR010W, strain ubp6, stronger effect = lower value)?
The normalized growth was 0.942 (inactive).

And the normalized growth (locus YGL078C, strain dbp3, stronger effect = lower value)?
The normalized growth was 0.32 (active).

And the normalized growth (locus YGL086W, strain mad1, stronger effect = lower value)?
The normalized growth was 1 (inactive).

What about the normalized growth (locus YGL167C, strain pmr1, stronger effect = lower value) of the same compound?
Its normalized growth is 0.942 (inactive).

What about the normalized growth (locus YGL173C, strain kem1, stronger effect = lower value) of the same compound?
The normalized growth was 0.96 (inactive).

And the normalized growth (locus YGL227W, strain vid30, stronger effect = lower value)?
The normalized growth was 0.922 (inactive).

And the normalized growth (locus YGL240W, strain doc1, stronger effect = lower value)?
Its normalized growth is 0.967 (inactive).

And the normalized growth (locus YGL248W, strain PDE1, stronger effect = lower value)?
The normalized growth was 0.994 (inactive).

What about the normalized growth (locus YGL253W, strain hxk2, stronger effect = lower value) of the same compound?
Its normalized growth is 0.934 (inactive).

And the normalized growth (locus YGR135W, strain pre9, stronger effect = lower value)?
Its normalized growth is 0.933 (inactive).

And the normalized growth (locus YGR252W, strain gcn5, stronger effect = lower value)?
The normalized growth was 1.02 (inactive).

And the normalized growth (locus YHR013C, strain ard1, stronger effect = lower value)?
Its normalized growth is 0.938 (inactive).

What about the normalized growth (locus YHR027C, strain rpn1, stronger effect = lower value) of the same compound?
The normalized growth was 0.945 (inactive).

And the normalized growth (locus YHR030C, strain SLT2, stronger effect = lower value)?
The normalized growth was 0.946 (inactive) and 0.147 (active).

And the normalized growth (locus YHR079C, strain IRE1 (second series), stronger effect = lower value)?
Its normalized growth is 0.988 (inactive).

And the normalized growth (locus YHR079C, strain IRE1, stronger effect = lower value)?
The normalized growth was 0.188 (active).

And the normalized growth (locus YHR094C, strain hxt1, stronger effect = lower value)?
The normalized growth was 1 (inactive).

And the normalized growth (locus YHR129C, strain ARP1, stronger effect = lower value)?
Its normalized growth is 0.982 (inactive).

And the normalized growth (locus YHR142W, strain chs7, stronger effect = lower value)?
The normalized growth was 0.86 (active).

What about the normalized growth (locus YHR200W, strain rpn10, stronger effect = lower value) of the same compound?
Its normalized growth is 0.959 (inactive).

What about the normalized growth (locus YIL066C, strain RNR3, stronger effect = lower value) of the same compound?
The normalized growth was 1 (inactive).

And the normalized growth (locus YIL073C, strain SPO22, stronger effect = lower value)?
The normalized growth was 0.95 (inactive).

And the normalized growth (locus YIL125W, strain kgd1, stronger effect = lower value)?
The normalized growth was 0.278 (active).

And the normalized growth (locus YIR030C, strain dcg1, stronger effect = lower value)?
Its normalized growth is 0.975 (inactive).

And the normalized growth (locus YJL092W, strain hpr5, stronger effect = lower value)?
The normalized growth was 0.818 (active).

What about the normalized growth (locus YJL095W, strain BCK1 (second series), stronger effect = lower value) of the same compound?
Its normalized growth is 0.964 (inactive).

What about the normalized growth (locus YJL095W, strain BCK1, stronger effect = lower value) of the same compound?
Its normalized growth is 0.993 (inactive) and 0.152 (active).

What about the normalized growth (locus YJL115W, strain asf1, stronger effect = lower value) of the same compound?
Its normalized growth is 0.845 (active).

What about the normalized growth (locus YJL129C, strain trk1, stronger effect = lower value) of the same compound?
The normalized growth was 0.89 (inactive).

And the normalized growth (locus YJL134W, strain LCB3, stronger effect = lower value)?
Its normalized growth is 0.992 (inactive).

And the normalized growth (locus YJL154C, strain vps35, stronger effect = lower value)?
The normalized growth was 0.96 (inactive).

And the normalized growth (locus YJL164C, strain tpk1, stronger effect = lower value)?
Its normalized growth is 0.96 (inactive).

And the normalized growth (locus YJL166W, strain qcr8, stronger effect = lower value)?
Its normalized growth is 0.94 (inactive).

And the normalized growth (locus YJL168C, strain set2, stronger effect = lower value)?
Its normalized growth is 1 (inactive).

What about the normalized growth (locus YJL187C, strain SWE1 (second series), stronger effect = lower value) of the same compound?
The normalized growth was 0.99 (inactive).

And the normalized growth (locus YJL187C, strain SWE1, stronger effect = lower value)?
The normalized growth was 0.953 (inactive).

What about the normalized growth (locus YJR043C, strain POL32, stronger effect = lower value) of the same compound?
Its normalized growth is 0.98 (inactive).
